SW480 rerep = inducers of DNA re-replication in SW480 colon cancer cells | Potency, µM (series often up to 46.1 µM), inactives show at the top dose re-replication activation, most hits filed as activators | AID 624297 | SW480 DNA re-replication, Hoechst DNA content imaging, 48 h | 340,000 tested, 1.8% active; note: % of control where 0% means no effect; nearly all actives have a fitted effect of over 55% in size
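First, 250 cells per well were seeded. Next, compound or vehicle (23 nL) was pinned in, plates sat 48 hr at 37 C. Finally Hoechst was added for 40 min before fluorescence scanning.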
PINK1 modulator = changes PINK1 expression; 410,000 tested, 0.2% active; AID 624263; PINK1 immunofluorescence, high-content cytometry, 24 h; Potency, µM (titrated, usually from 76.6 µM), inactives show at the top dose activation (PINK1 increase), usual class: activators; active = well fitted activation curve with a large enough effect; inconclusive = small, poorly fitted or top-dose-only effect; cell line not stated here; note: % of control where 0% means no effect; nearly all actives have a fitted effect of over 65% in size
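A stable cell line was treated with compounds at 5 concentrations for 24 hours, with CCCP as control. PINK1 levels and mitochondrial localization were measured by immunofluorescence with mitochondrial, cell and nuclear markers after fixation, read by laser-scanning cytometry.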
TSG101-PTAP inh = blocks PTAP/TSG101 interaction to inhibit HIV-1 budding; Fluorescence polarization, FITC-PTAP peptide / Tsg101 binding; Q99816; 340,000 tested, under 10 active; Potency, µM (highest dose often 115 µM), for inactives: at the top dose activity change, negative = inhibition, most hits filed as inhibitors; active = well fitted inhibition curve with a large enough effect in the main read-out, with a control signal flat, not every such curve was filed as active; inconclusive = small, poorly fitted or top-dose-only effect, or effect the other way, or a change in a side signal; inactive = no such curve, though single readings can be large or run the other way; note: % of control where 0% means no effect
Target sequence (Q99816 whole entry, looked up): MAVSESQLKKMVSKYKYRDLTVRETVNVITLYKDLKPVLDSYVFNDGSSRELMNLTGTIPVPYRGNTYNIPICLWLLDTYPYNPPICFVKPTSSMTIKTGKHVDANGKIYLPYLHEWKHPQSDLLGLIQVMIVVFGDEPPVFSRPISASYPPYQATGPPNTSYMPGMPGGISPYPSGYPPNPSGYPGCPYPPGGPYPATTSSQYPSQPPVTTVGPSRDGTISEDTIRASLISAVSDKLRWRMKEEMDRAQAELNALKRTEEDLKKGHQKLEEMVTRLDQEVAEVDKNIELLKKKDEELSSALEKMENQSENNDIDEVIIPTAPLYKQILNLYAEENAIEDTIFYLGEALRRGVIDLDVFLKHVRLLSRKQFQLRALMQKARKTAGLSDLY
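Fluorescence anisotropy tracks displacement of a FITC-tagged PTAP peptide (50 nM) from the Tsg101 binding domain (10 uM), following a 20 min room-temperature incubation at pH 7.5.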
KB-V1 MDR tox = kills drug-selected multidrug resistant KB-V1 cells; KB-V1 MDR cells viability, CellTiter-Glo, 72 h; Potency, µM (top dose mostly 46.1 µM), usual class: cytotoxic; 400,000 tested, 3.4% active; AID 1347076; note: % is set by controls: 0 for no effect and ±100 for the full control effect; nearly all actives have a fitted effect of over 60% in size
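Following 72 h at 37 degrees C with compound, KB-V1 cell viability was read by CellTiter-Glo luminescence, medium being phenol-red-free DMEM plus 10% FBS; concentration-response parameters came from normalized, curve-fitted qHTS data.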
MCF10A rerep = induces DNA re-replication in MCF 10a normal breast cells. MCF 10A DNA re-replication, Hoechst nuclear intensity, 48 h. Potency, µM (series often up to 46.1 µM), inactives show top-dose activity, positive = re-replication, actives largely listed as activators. 350,000 tested, 2.9% active. AID 624296; note: % of control where 0% means no effect; nearly all actives have a fitted effect of over 50% in size
KB-3-1 cytotox = KB-3-1 parental cell cytotoxicity; KB-3-1 viability, CellTiter-Glo ATP luminescence, 72 h; Potency, µM (series often up to 46.1 µM), most hits filed as cytotoxic; 400,000 tested, 1.4% active; AID 1347075; note: % is set by controls: 0 for no effect and ±100 for the full control effect; nearly all actives have a fitted effect of over 60% in size
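72 h, 37 °C compound treatment of KB-3-1 parental cells; CellTiter-Glo added, 10 min, luminescence read. Data corrected against DMSO-only plates and normalized before curve fitting.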
* marks the source's active call; other numbers are inactive results; i = inactive; ? = inconclusive; nt = no result given; [ ] = remark or other dose. Sampled rows, rich in hits. Any-hit rate of the full collection: about 6.8%. Unless noted, calls come from the whole dose curve; as a rule, active = well fitted curve in the direction sought with a large enough effect; inconclusive = small, poorly fitted or top-dose-only effect, or another doubt; inactive = no such curve, though single readings can be large; an effect the other way counts as inactive or inconclusive. Potency is the fitted concentration of half-maximal effect.

SMILES | SW480 rerep | PINK1 modulator | TSG101-PTAP inh | KB-V1 MDR tox | MCF10A rerep | KB-3-1 cytotox
CCc1ccc2c(c1)NC(=O)C2(C)Cc1ccc(F)cc1 (stereo not drawn) | nt | 4% | nt | ? | nt | i
CCc1n[nH]c(=S)n1/N=C/c1c(O)ccc2ccccc12 | -3% | 0% | 1% | 5.8µM* | 9% | ?
CCc1ccc(NC(=O)Nc2cnccn2)cc1 | 12% | 0% | 1% | i | -10% | i
Cc1ccc(-c2nn3c(C)nnc3c3ccccc23)cc1S(=O)(=O)NCc1ccco1 | -4% | nt | -7% | 15µM* | -9% | i
O=C(O)/C=C/C(=O)N1CCN(C(=O)/C=C/C(=O)O)CC1 | 0% | 1% | 1% | ? | -7% | i
Cn1c(=O)oc2cc(S(=O)(=O)N3CCCC(C(=O)Nc4ccc(Br)cc4F)C3)ccc21 (stereo not drawn) | nt | 1% | nt | i | nt | i
Cc1cccc(NC2=C/C(=N/S(=O)(=O)c3cccs3)c3ccccc3C2=O)c1 | ? | 1% | -4% | ? | 2.9µM* | ?
COc1cccc(CNC(=O)C2CCCN(S(=O)(=O)c3ccc4c(ccn4C)c3)C2)c1OC (stereo not drawn) | nt | 1% | nt | i | nt | i
CC1CCCN(c2nc3c(c(=O)n(C)c(=O)n3C)n2CCSc2nc3ccccc3o2)C1 (stereo not drawn) | -17% | 7%[38.3 µM] | -10% | 2.6µM* | 3% | i
CCC(C)Sc1cc(C(F)(F)F)c(C(=O)Nc2ccc(Cl)cc2)cn1 (stereo not drawn) | 16% | 18µM* | 0% | ? | ? | i
Cc1ccc2c(c1)c1c(c(=O)n(Cc3ccccc3)c(=O)n1Cc1ccccc1F)n2C | nt | 0% | nt | i | nt | i
Cc1cc2nc(N3C(=O)CNC3=S)sc2cc1C | ? | 6% | 0% | 16µM* | 15µM* | ?
O=c1c2ccccc2nc(SCc2cccc(F)c2)n1C1CCCC1 | 11% | ? | 0% | ? | 18µM* | i
COc1ccccc1C1CC(=O)Nc2cc3c(cc21)OCCO3 (stereo not drawn) | 2.1µM* | 15%[38.3 µM] | -9% | 5.8µM* | 3.7µM* | ?
Cn1c(=O)n(CCCc2ccccc2)c(=O)c2c1nc1n2CCN1c1ccc(F)cc1 | nt | 0% | nt | nt | nt | nt
Brc1cc(Br)c[n+](CCc2ccccc2)c1 | nt | nt | nt | i | nt | i
Cc1noc(C)c1-c1cc(NC2CC2)ncn1 | nt | 2% | nt | nt | nt | nt
Cc1ccc(Nc2nc(Cl)c(C=O)s2)cc1Cl | ? | 5% | 0% | i | 18µM* | ?
COc1cc(C(=S)N2CCN(c3cccc(Cl)c3)CC2)ccc1O | 21µM* | 5% | -9% | ? | 15µM* | 8.2µM*
Cc1ccc2c(c1)-c1c(ssc1=S)C(C)(C)N2C(=O)CSC1=NCCS1 | 11% | -6%[38.3 µM] | -2% | 7.3µM* | 18% | i
COc1ccc(Nc2cc(C)nc(NCc3ccccc3)n2)cc1 | -1% | 9% | -9% | ? | 7% | ?
Cc1cc(=O)oc2cc(O)cc(O)c12 | ? | 4% | -8% | i | 7% | ?
COc1cc(OC)cc(C(=O)N2CCN(Cc3ccccc3C(F)(F)F)CC2)c1 | 7% | 11%[38.3 µM] | -3% | 15µM* | 15% | i
COc1cccc(C(=O)Nc2ccc(NC(=O)c3cc4ccccc4o3)c(OC)c2)c1 | ? | 7% | 0% | i | 10µM* | ?
O=C(CSc1nnc(Cn2nnc3ccccc32)o1)N(Cc1ccc(F)cc1)c1ccccc1 | -2% | nt | -3% | ? | 17% | 5.2µM*
CN(Cc1ccccc1)S(=O)(=O)c1ccc(Cl)c(C(=O)N2CCC(C(N)=O)CC2)c1 | -1% | 2% | -5% | i | ? | i
CCOc1ccc(NC(=O)CSc2nc3c(c(=O)n2C)SC(C)C3)cc1 (stereo not drawn) | -10% | 0% | -3% | i | 0% | i

Screens as filed in PubChem BioAssay.
